The results in this text go back to the supplement of paper PMC10849652.

Test in all cases: log2 fold change, soluble protein after heating vs DMSO (PISA); higher = thermal stabilisation; K562 cells, 10 uM, 30 min; active = over 0.2 and 3.5 SD of the protein, either way, in both replicates (recomputed)
Compound in one assay: CN1CCc2c(c3ccccc3n2Cc2ccc(C(=O)NO)cc2)C1 [Tubastatin A]
In outline:
(§1)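 Thermal stability values are relative to control samples and come from duplicates. They are expressed as log2 fold changes. For measurement, K562 cells (2×10^6 cells/mL) received 10 μM compound for 30 min, and aliquots were heated for 3 min over 48°C-58°C, pooled, and extracted at 4°C in PBS with 0.5% NP-40. Soluble protein, the supernatant after 21,000xg for 90 min, was quantified by TMTpro 16plex LC-MS/MS with equalised channel sums.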

Compound in assay [1]: CNC(=O)C1=CC=CC=C1NC2=NC(=NC=C2Cl)NC3=C(C=C(C=C3)N4CCOCC4)OC
In a few lines: as §1

Compound in the next assay: CN1CCN(c2nc(C3=C(c4c[nH]c5ccccc45)C(=O)NC3=O)c3ccccc3n2)CC1 [sotrastaurin]
In a few lines:
as §1

Compound in another assay: CNC(=O)c1ccc(Nc2ncc(C(F)(F)F)c(NCc3nccnc3N(C)S(C)(=O)=O)n2)cc1 [defactinib]
In outline:
as §1

Compound in assay [2]: COC(=O)[C@H](CCSC)NC(=O)C1=C(C=C(C=C1)NC[C@H](CS)N)C2=CC=CC=C2
In outline: as §1

Compound in another assay: CN1CCN(CCOc2cc(OC3CCOCC3)c3c(Nc4c(Cl)ccc5c4OCO5)ncnc3c2)CC1 [saracatinib]
In outline:
as §1

Compound in a further assay: CN1CC[C@H](c2c(O)cc(O)c3c(=O)cc(-c4ccccc4Cl)oc23)[C@H](O)C1 [alvocidib]
In a few lines: as §1

Compound in the next assay: CNCc1ccc(-c2[nH]c3cc(F)cc4c3c2CCNC4=O)cc1 [rucaparib]
In outline:
as §1

Compound in assay [3]: CNc1nc(-c2ccc3c(N)n[nH]c3c2)cc(N2C[C@@H](C(=O)NC3CCCCC3)CC[C@H]2C)n1
In a few lines: as §1

Compound in the next assay: COC(=O)N[C@@H](C)CNc1nccc(-c2cn(C(C)C)nc2-c2cc(Cl)cc(NS(C)(=O)=O)c2F)n1 [encorafenib]
In a few lines: as §1

Targets with a hit are over-represented here; the source holds about 7,900 in all. About 0.6% of all pairs of compound and target were hits. Values without a mark were called inactive.

UniProt Q02383, sequence (Q02383 whole entry, looked up): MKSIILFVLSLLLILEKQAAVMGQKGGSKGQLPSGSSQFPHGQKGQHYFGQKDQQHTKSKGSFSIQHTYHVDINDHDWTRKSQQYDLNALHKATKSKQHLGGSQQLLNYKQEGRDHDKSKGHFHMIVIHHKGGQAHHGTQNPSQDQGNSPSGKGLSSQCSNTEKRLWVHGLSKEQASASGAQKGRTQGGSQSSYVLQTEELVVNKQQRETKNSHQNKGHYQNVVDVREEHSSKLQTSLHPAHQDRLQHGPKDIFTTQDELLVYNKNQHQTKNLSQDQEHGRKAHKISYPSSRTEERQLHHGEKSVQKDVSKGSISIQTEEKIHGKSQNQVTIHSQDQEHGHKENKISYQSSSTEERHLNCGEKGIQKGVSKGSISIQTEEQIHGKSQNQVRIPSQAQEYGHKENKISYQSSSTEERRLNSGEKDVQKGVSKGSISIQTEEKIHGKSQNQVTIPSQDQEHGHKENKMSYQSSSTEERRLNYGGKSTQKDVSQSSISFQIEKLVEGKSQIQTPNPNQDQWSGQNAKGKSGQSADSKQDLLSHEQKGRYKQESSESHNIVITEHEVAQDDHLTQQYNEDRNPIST
UniProt Q04206, sequence (Q04206 whole entry, looked up): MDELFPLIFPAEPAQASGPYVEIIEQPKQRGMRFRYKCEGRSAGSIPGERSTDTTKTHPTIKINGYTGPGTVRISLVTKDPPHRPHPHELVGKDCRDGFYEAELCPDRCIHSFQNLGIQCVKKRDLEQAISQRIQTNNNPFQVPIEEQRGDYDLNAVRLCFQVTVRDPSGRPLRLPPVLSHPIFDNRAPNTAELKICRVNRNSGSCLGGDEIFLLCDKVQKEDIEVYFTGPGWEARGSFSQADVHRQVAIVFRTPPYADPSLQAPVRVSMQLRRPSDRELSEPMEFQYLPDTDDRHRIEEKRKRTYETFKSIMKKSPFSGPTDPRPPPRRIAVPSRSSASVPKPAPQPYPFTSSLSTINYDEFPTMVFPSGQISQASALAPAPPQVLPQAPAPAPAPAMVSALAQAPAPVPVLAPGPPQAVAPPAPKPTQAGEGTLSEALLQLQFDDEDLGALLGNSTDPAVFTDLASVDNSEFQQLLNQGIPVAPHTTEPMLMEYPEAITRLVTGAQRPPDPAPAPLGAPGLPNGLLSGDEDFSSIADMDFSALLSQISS
UniProt Q86UA6, sequence (Q86UA6 whole entry, looked up): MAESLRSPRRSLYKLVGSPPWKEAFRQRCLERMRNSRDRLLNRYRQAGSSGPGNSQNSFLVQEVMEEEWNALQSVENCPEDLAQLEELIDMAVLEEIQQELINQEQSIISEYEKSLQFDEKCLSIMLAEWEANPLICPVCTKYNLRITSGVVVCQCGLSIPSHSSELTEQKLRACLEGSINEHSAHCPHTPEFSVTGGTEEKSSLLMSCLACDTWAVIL
UniProt O75582, sequence (O75582 whole entry, looked up): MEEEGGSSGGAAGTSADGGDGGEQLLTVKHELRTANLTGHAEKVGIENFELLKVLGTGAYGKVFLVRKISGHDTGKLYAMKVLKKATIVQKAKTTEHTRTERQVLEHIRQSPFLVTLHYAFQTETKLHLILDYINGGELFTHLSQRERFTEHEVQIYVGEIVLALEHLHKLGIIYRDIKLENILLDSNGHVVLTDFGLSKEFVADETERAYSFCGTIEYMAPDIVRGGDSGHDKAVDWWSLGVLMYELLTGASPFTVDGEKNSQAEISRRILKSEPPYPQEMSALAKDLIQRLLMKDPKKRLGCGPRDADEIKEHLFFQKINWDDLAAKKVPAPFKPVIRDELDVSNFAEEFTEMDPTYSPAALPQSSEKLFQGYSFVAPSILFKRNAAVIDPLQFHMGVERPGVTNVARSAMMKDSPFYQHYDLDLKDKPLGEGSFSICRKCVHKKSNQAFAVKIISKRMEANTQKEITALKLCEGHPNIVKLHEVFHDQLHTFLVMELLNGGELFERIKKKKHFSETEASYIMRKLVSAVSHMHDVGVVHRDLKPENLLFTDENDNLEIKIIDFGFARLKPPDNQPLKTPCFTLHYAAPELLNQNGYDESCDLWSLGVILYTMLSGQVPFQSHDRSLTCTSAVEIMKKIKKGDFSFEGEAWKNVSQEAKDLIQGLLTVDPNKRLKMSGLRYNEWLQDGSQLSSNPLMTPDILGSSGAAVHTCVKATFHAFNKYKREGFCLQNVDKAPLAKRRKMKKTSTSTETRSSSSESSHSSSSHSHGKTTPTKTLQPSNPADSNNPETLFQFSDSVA
UniProt Q96GF1, sequence (Q96GF1 whole entry, looked up): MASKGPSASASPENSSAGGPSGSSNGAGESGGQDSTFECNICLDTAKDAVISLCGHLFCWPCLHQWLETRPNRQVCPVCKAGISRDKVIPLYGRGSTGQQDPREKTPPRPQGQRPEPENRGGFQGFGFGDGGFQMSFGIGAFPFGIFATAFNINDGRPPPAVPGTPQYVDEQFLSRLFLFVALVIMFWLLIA
UniProt A1X283, sequence (A1X283 whole entry, looked up): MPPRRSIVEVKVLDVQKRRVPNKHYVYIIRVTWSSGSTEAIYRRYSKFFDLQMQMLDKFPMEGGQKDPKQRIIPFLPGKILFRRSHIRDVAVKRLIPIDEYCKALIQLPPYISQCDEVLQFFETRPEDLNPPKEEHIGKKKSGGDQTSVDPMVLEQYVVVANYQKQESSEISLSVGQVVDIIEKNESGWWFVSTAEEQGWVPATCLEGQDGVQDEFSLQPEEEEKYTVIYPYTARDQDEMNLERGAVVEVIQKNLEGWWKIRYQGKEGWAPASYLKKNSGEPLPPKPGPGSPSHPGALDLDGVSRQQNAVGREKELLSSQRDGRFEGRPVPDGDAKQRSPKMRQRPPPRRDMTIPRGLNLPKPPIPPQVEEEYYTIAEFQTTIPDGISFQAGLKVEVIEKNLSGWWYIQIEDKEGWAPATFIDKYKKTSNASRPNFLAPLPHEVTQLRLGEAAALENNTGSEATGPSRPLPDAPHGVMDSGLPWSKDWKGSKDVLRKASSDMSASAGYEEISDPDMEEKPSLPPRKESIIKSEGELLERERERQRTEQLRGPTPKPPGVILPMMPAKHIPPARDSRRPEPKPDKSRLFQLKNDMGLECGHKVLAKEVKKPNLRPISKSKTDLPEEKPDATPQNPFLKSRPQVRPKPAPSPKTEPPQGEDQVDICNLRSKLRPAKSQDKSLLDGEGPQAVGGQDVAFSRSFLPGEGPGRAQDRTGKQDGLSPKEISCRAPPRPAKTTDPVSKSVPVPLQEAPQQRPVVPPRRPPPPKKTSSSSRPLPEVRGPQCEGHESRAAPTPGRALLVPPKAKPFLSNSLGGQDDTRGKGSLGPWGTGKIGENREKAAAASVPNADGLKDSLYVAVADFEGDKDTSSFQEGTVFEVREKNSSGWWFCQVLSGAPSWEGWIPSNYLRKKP
UniProt P43003, sequence (P43003 whole entry, looked up): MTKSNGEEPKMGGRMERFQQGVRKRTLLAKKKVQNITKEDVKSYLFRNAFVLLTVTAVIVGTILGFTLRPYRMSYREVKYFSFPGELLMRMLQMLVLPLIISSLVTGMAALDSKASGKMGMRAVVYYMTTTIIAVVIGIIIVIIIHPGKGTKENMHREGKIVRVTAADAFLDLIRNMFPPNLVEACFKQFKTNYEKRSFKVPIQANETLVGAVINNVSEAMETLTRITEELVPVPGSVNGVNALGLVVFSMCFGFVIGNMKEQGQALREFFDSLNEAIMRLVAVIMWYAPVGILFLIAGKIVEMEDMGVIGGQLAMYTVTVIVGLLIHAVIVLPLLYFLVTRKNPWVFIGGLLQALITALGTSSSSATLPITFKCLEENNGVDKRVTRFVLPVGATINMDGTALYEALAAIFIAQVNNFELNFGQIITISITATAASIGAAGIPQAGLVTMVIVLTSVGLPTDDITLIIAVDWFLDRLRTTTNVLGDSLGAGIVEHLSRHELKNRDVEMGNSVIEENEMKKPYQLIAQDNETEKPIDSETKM
UniProt Q86X27, sequence (Q86X27 whole entry, looked up): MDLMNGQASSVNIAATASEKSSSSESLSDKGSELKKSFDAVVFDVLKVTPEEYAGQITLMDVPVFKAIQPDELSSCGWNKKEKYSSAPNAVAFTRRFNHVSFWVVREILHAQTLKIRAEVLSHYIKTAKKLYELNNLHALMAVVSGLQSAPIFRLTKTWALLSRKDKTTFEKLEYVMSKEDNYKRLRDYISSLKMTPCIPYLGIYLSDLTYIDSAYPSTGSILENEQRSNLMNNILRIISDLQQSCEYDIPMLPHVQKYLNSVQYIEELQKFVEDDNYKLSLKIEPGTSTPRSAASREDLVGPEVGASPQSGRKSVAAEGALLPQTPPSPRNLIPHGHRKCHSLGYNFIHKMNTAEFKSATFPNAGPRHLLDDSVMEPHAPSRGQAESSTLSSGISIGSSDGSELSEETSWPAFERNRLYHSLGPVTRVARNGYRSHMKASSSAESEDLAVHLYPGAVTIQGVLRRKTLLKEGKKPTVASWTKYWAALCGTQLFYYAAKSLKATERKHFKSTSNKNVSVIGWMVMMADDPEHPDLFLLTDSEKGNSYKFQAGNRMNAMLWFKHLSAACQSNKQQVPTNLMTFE
UniProt Q9NRX5, sequence (Q9NRX5 whole entry, looked up): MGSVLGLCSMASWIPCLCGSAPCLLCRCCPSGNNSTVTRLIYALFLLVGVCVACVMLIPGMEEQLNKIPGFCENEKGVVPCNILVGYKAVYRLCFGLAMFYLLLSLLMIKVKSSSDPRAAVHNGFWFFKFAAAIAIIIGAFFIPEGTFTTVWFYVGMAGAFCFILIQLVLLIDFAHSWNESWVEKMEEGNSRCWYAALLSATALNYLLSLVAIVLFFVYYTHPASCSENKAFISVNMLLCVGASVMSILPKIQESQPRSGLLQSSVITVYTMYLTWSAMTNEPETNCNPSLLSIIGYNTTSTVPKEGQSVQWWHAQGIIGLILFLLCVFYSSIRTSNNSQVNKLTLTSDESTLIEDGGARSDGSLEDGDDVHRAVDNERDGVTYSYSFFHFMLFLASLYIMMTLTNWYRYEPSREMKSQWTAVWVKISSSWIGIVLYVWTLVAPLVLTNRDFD

In the case of RPS19 (UniProt M0R2L9), the log2 fold change with Tubastatin A is -0.186.

As to RNF220 isoform 3 (UniProt Q5VTB9), the log2 fold change in [1] was -0.067.

Consider RBM26 isoform 3 (UniProt Q5T8P6), for which the log2 fold change in the assay with sotrastaurin was -0.052.

As for RMDN2 isoform 2 (UniProt Q96LZ7), the log2 fold change in the assay with defactinib was -0.218; in [2], -0.206.

As to SLC1A3 (UniProt P43003), the log2 fold change in the assay with saracatinib was 0.277; with alvocidib, 0.056; with Tubastatin A it was -0.157; in assay [1], -0.034; with defactinib, -0.013; with rucaparib, 0.027. The log2 fold change in assay [3] is 0.481 (active); with encorafenib it was 0.072; in [2], 0.106.

For RNF26 (UniProt Q9BY78), the log2 fold change was 0.119 with defactinib and 0.292 in [2].

For RUNX1 isoform 8 (UniProt Q01196), the log2 fold change in the assay with saracatinib is -0.025; with sotrastaurin, -0.132; in assay [1], -0.046; with defactinib it was 0.01; in the assay with rucaparib it was 0.024; in assay [3] it was 0.014. The log2 fold change in the assay with encorafenib was 0.183; in [2], 0.047.

Turning to RALGPS2 (UniProt Q86X27), the log2 fold change with saracatinib was -0.042; with alvocidib it was 0.192; with Tubastatin A, 0.18; in [1], -0.098; with defactinib, 0.176; with rucaparib, -0.133. Besides, the results for the log2 fold change (in assay [3]; with encorafenib; in assay [2]) were 0.159, 0.425 and -0.101, respectively.

Turning to SH3PXD2B (UniProt A1X283), the log2 fold change with sotrastaurin is -0.017; in the assay with alvocidib it was -0.047; with Tubastatin A, -0.013; in assay [1], 0.061; in the assay with defactinib, 0.013; with rucaparib it was 0.238. For the same target, the log2 fold change in the assay with encorafenib was 0.011; in assay [2], 0.359.

Regarding SEMG2 (UniProt Q02383), the log2 fold change with sotrastaurin was -0.016; with alvocidib, 0.206; with Tubastatin A, 0.025; with rucaparib it was -0.033; in the assay with encorafenib it was -0.011.

For the target RPAIN isoform 8 (UniProt Q86UA6), the log2 fold change with saracatinib is -0.036; in the assay with sotrastaurin, -0.09; with alvocidib it was -0.036; with Tubastatin A it was -0.016; with defactinib, -0.231; in assay [3] it was -0.082. In addition, in assay [2], the log2 fold change was 0.094.

Consider RPS6KA5 (UniProt O75582), for which the log2 fold change is 0.083 in assay [1], 0.135 with rucaparib and 0.148 in the assay with encorafenib.

RNF185 (UniProt Q96GF1): the log2 fold change with alvocidib was -0.003; with Tubastatin A, 0.011; in [1], 0.001; with defactinib, -0.023; with rucaparib, 0.006; with encorafenib, -0.094. For the same target, in [2], the log2 fold change was 0.125.

With SERINC1 (UniProt Q9NRX5), the log2 fold change was 0.093 with saracatinib; -0.053 with sotrastaurin; -0.128 in the assay with Tubastatin A; -0.008 in [1]; 0.031 in the assay with defactinib; -0.095 with rucaparib. Also, the log2 fold change is -0.088 in assay [3], -0.062 with encorafenib and 0.055 in assay [2].

As to RELA (UniProt Q04206), the log2 fold change was 0.027 with saracatinib; -0.036 with sotrastaurin; -0.017 with Tubastatin A; 0.032 in assay [1]; -0.077 in the assay with defactinib; -0.026 with rucaparib. The log2 fold change in [3] is -0.029; with encorafenib, 0.044; in assay [2], -0.011.
